The results in this text go back to PubChem BioAssay (EPA / NIEHS).

The source made the active and inactive calls. How the source made its calls: active means hit-call score of the fitted dose curve at least 0.9, where 1 is the maximum; inactive means score below 0.9.

Assay [1] is described as follows: CEETOX_H295R_DOC: CeeTox H295R High-throughput Steroidogenesis Assay for DOC (AID 2283439). To be noted: actives raise or lower the signal. The method in brief:
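H295R, fsk 10 uM ×48 h pre, cmpd ×48 h (0.1% DMSO). Media → MTBE extr. → LC-MS/MS, DOC. Bidirectional fit vs DMSO; MTT viability same wells, re-test diluted if <70%.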

Assay [2] in a line: CEETOX_H295R_ESTRADIOL: CeeTox H295R High-throughput Steroidogenesis Assay for Estradiol (AID 2283440).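 Further: estradiol secreted into medium quantified by LC-MS/MS after dansyl derivatisation.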 Conditions: actives raise or lower the signal. The method in brief:
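Following OECD 456 with minor changes, H295R cells received 10 uM forskolin for 48 h and then test chemical for 48 h. Hormone output was read by HPLC-MS/MS, with cytotoxic concentrations diluted until MTT viability reached ≥70%.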

A short description of assay [3]: CEETOX_H295R_ESTRONE: CeeTox H295R High-throughput Steroidogenesis Assay for Estrone (AID 2283441).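 Further: estrone secreted into medium measured by LC-MS/MS after dansyl derivatization.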 Conditions: actives raise or lower the signal. The method in brief: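 Forskolin-stimulated H295R cells are treated 48 h with chemical, and estrone in the medium is measured by LC-MS/MS. Activity is fitted in both directions relative to DMSO controls, with chemicals diluted until MTT viability reaches at least 70%.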

A short description of assay [4]: CEETOX_H295R_PROG: CeeTox H295R High-throughput Steroidogenesis Assay for Progesterone (PROG) (AID 2283442). Conditions: actives raise or lower the signal. In outline: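 Adrenal H295R line, forskolin-stimulated (10 uM, 48 h) before dosing. 48 h exposure, 0.1% DMSO vehicle. Secreted progesterone by reverse-phase HPLC with ESI+ MS/MS quantification; DMSO-normalised bidirectional curve fit.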

Read-out in assay [5]: Tumor necrosis factor receptor superfamily member 6 (Homo sapiens) (UniProt P25445)
The assay is described as follows: LTEA_HepaRG_FAS: Life Technologies and Expression Analysis (LTEA) Assay for Fas cell surface death receptor (FAS) using HepaRG (AID 2283447). Conditions: mRNA level, 48 h; actives raise or lower the signal. The method in brief:
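Differentiated HepaRG cells in serum-free induction medium were exposed 48 h to 8 half-log concentrations up to 100 uM in 0.5% DMSO, in duplicate. FAS mRNA was measured by qRT-PCR normalised to ACTB, GAPDH and POLR2A; bidirectional fit versus DMSO.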

Read-out in assay [6]: Fatty acid synthase (Homo sapiens) (UniProt P49327)
The assay is described as follows: LTEA_HepaRG_FASN: Life Technologies and Expression Analysis (LTEA) Assay for Fatty Acid Synthase (FASN) using HepaRG (AID 2283448). To be noted: mRNA level, 48 h; actives raise or lower the signal. The method in brief:
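In human HepaRG cultures, 48 h chemical exposure (up to 100 uM, 0.5% DMSO) preceded TaqMan qRT-PCR of FASN.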

Read-out in assay [7]: Cyclin Dependent Kinase Inhibitor 1A (CDKN1A), CDKN1A (gene 1026)
The assay is described as follows: LTEA_HepaRG_CDKN1A: Life Technologies and Expression Analysis (LTEA) Assay for Cyclin Dependent Kinase Inhibitor 1A (CDKN1A) using HepaRG (AID 2283450). Conditions: mRNA level, 48 h; actives raise or lower the signal. In outline: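 Cryopreserved HepaRG cells were plated and cultured 48 h, then switched to serum-free induction medium. Chemicals (eight half-log concentrations, top 100 uM, 0.5% DMSO) were applied for 48 h. Lysates underwent qRT-PCR for CDKN1A with housekeeping normalization.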

Read-out in assay [8]: Cyclin D1 (CCND1), CCND1 (gene 595)
The assay can be described thus: LTEA_HepaRG_CCND1: Life Technologies and Expression Analysis (LTEA) Assay for Cyclin D1 (CCND1) using HepaRG (AID 2283451).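 On AC50: TaqMan qRT-PCR transcript level normalised to ACTB GAPDH and POLR2A housekeeping genes.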 To be noted: mRNA level, 48 h; actives raise or lower the signal. In outline:
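Human liver HepaRG line; 48 h dosing, 8 conc. ≤100 uM, 0.5% DMSO; TaqMan qRT-PCR mRNA, 3 housekeeping genes; bidirectional curve fit vs DMSO.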

Read-out in assay [9]: catalase (CAT), CAT (gene 847)
The assay can be described thus: LTEA_HepaRG_CAT: Life Technologies and Expression Analysis (LTEA) Assay for catalase (CAT) using HepaRG (AID 2283452). To be noted: mRNA level, 48 h; actives raise or lower the signal. The method in brief:
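HepaRG cells in serum-free induction medium, 0.5% DMSO vehicle, exposed 48 h in duplicate over 8 half-log concentrations from 100 uM. CAT mRNA measured by qRT-PCR, normalized to ACTB, GAPDH, POLR2A; bidirectional fit versus DMSO.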

Read-out in assay [10]: flavin-containing dimethylaniline monooxygenases 3 (FMO3), FMO3 (gene 2328)
The assay can be described thus: LTEA_HepaRG_FMO3: Life Technologies and Expression Analysis (LTEA) Assay for flavin-containing dimethylaniline monooxygenases 3 (FMO3) using HepaRG (AID 2283453). To be noted: mRNA level, 48 h; actives raise or lower the signal. The method in brief: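 Eight-point concentration-response in serum-free HepaRG cultures (top 100 uM, 0.5% DMSO, 48 h). Read-out: FMO3 mRNA level normalized to three endogenous control genes, fitted bidirectionally versus vehicle.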

Read-out in assay [11]: Cytochrome P450 (CYP1A1), CYP1A1 (gene 1543)
The assay is described as follows: LTEA_HepaRG_CYP1A1: Life Technologies and Expression Analysis (LTEA) Assay for Cytochrome P450 (CYP1A1) using HepaRG (AID 2283454). To be noted: mRNA level, 48 h; actives raise or lower the signal. In outline:
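Induction of CYP1A1 mRNA in a human hepatic cell line was measured 48 h after dosing, with 1 mM phenobarbital as induction positive control and 0.5% DMSO vehicle as baseline for bidirectional curve fitting.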

Read-out in assay [12]: CFLAR gene, CFLAR (gene 8837)
The assay can be described thus: LTEA_HepaRG_CFLAR: Life Technologies and Expression Analysis (LTEA) Assay for CFLAR gene using HepaRG (AID 2283455). To be noted: mRNA level, 48 h; actives raise or lower the signal. The method in brief: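 qRT-PCR read-out (Fluidigm/TaqMan) of CFLAR mRNA, normalized to three housekeeping genes, in differentiated human HepaRG cells after 48 h chemical exposure; 8-point half-log series from 100 uM in 0.5% DMSO; bidirectional curve fitting versus DMSO.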

Read-out in assay [13]: Forkhead box O1 (FOXO1), FOXO1 (gene 2308)
The assay is described as follows: LTEA_HepaRG_FOXO1: Life Technologies and Expression Analysis (LTEA) Assay for Forkhead box O1 (FOXO1) using HepaRG (AID 2283456). To be noted: mRNA level, 48 h; actives raise or lower the signal. The method in brief:
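HepaRG, 48 h exposure, 8-pt half-log series from 100 uM in 0.5% DMSO, duplicates; Fluidigm qRT-PCR mRNA, housekeeping-normalised; bidirectional fit vs DMSO baseline.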

Read-out in assay [14]: growth arrest and DNA damage 45 (GADD45A), GADD45A (gene 1647)
The assay is described as follows: LTEA_HepaRG_GADD45A: Life Technologies and Expression Analysis (LTEA) Assay for growth arrest and DNA damage 45 (GADD45A) using HepaRG (AID 2283458). Conditions: mRNA level, 48 h; actives raise or lower the signal. The method in brief: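 Eight-point concentration-response in HepaRG cells: 48 h chemical exposure, 0.5% DMSO vehicle, top dose 100 uM. Normalized qRT-PCR mRNA readout with bidirectional fitting relative to DMSO.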

Read-out in assay [15]: Forkhead box O3 (FOXO3), FOXO3 (gene 2309)
The assay is described as follows: LTEA_HepaRG_FOXO3: Life Technologies and Expression Analysis (LTEA) Assay for Forkhead box O3 (FOXO3) using HepaRG (AID 2283459). To be noted: mRNA level, 48 h; actives raise or lower the signal. In outline:
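qRT-PCR readout of FOXO3 transcript, normalized to three housekeeping genes (ACTB, GAPDH, POLR2A); gain or loss fitted against 0.5% DMSO vehicle. HepaRG cells, 48 h chemical exposure, 8-point half-log series, top 100 uM.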

Read-out in assay [16]: ABC Transporter (ABCB1), ABCB1 (gene 5243)
The assay can be described thus: LTEA_HepaRG_ABCB1: Life Technologies and Expression Analysis (LTEA) Assay for ABC Transporter (ABCB1) using HepaRG (AID 2283460). Conditions: mRNA level, 48 h; actives raise or lower the signal. In outline:
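HepaRG, 48 h exposure, 8-pt half-log series from 100 uM, 0.5% DMSO vehicle, duplicates. Readout: ABCB1 transcript by Fluidigm TaqMan qRT-PCR, housekeeping-normalized; bidirectional curve fit vs DMSO baseline.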

Read-out in assay [17]: growth arrest and DNA damage 45 (GADD45B), GADD45B (gene 4616)
The assay can be described thus: LTEA_HepaRG_GADD45B: Life Technologies and Expression Analysis (LTEA) Assay for growth arrest and DNA damage 45 (GADD45B) using HepaRG (AID 2283461). To be noted: mRNA level, 48 h; actives raise or lower the signal. The method in brief:
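Values are bidirectional concentration-response fits against 0.5% DMSO controls. Underlying data: qRT-PCR mRNA levels in human HepaRG liver cells treated 48 h in serum-free induction medium, eight concentrations topping at 100 uM.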

Read-out in assay [18]: ABC Transporter (ABCC3), ABCC3 (gene 8714)
The assay is described as follows: LTEA_HepaRG_ABCC3: Life Technologies and Expression Analysis (LTEA) Assay for ABC Transporter (ABCC3) using HepaRG (AID 2283462). To be noted: mRNA level, 48 h; actives raise or lower the signal. The method in brief: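 Differentiated HepaRG liver cells receive test chemicals at eight concentrations (max 100 uM) for 48 h. Expression of ABCC3 is quantified by qRT-PCR against ACTB, GAPDH and POLR2A, and activity is fitted in both directions against the DMSO control.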

Read-out in assay [19]: Cyclin D2 (CCND2), CCND2 (gene 894)
The assay is described as follows: LTEA_HepaRG_CCND2: Life Technologies and Expression Analysis (LTEA) Assay for Cyclin D2 (CCND2) using HepaRG (AID 2283449).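 Further: CCND2 transcript measured by TaqMan qRT-PCR and normalised to three housekeeping genes.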 To be noted: mRNA level, 48 h; actives raise or lower the signal. In outline: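 HepaRG, 48 h dosing, 8-pt half-log curve from 100 uM, 0.5% DMSO; duplicate wells. Readout: CCND2 transcript by microfluidic qRT-PCR, housekeeping-normalised; bidirectional fit vs DMSO baseline.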

Fatty acid synthase (Homo sapiens), sequence (P49327 whole entry, looked up): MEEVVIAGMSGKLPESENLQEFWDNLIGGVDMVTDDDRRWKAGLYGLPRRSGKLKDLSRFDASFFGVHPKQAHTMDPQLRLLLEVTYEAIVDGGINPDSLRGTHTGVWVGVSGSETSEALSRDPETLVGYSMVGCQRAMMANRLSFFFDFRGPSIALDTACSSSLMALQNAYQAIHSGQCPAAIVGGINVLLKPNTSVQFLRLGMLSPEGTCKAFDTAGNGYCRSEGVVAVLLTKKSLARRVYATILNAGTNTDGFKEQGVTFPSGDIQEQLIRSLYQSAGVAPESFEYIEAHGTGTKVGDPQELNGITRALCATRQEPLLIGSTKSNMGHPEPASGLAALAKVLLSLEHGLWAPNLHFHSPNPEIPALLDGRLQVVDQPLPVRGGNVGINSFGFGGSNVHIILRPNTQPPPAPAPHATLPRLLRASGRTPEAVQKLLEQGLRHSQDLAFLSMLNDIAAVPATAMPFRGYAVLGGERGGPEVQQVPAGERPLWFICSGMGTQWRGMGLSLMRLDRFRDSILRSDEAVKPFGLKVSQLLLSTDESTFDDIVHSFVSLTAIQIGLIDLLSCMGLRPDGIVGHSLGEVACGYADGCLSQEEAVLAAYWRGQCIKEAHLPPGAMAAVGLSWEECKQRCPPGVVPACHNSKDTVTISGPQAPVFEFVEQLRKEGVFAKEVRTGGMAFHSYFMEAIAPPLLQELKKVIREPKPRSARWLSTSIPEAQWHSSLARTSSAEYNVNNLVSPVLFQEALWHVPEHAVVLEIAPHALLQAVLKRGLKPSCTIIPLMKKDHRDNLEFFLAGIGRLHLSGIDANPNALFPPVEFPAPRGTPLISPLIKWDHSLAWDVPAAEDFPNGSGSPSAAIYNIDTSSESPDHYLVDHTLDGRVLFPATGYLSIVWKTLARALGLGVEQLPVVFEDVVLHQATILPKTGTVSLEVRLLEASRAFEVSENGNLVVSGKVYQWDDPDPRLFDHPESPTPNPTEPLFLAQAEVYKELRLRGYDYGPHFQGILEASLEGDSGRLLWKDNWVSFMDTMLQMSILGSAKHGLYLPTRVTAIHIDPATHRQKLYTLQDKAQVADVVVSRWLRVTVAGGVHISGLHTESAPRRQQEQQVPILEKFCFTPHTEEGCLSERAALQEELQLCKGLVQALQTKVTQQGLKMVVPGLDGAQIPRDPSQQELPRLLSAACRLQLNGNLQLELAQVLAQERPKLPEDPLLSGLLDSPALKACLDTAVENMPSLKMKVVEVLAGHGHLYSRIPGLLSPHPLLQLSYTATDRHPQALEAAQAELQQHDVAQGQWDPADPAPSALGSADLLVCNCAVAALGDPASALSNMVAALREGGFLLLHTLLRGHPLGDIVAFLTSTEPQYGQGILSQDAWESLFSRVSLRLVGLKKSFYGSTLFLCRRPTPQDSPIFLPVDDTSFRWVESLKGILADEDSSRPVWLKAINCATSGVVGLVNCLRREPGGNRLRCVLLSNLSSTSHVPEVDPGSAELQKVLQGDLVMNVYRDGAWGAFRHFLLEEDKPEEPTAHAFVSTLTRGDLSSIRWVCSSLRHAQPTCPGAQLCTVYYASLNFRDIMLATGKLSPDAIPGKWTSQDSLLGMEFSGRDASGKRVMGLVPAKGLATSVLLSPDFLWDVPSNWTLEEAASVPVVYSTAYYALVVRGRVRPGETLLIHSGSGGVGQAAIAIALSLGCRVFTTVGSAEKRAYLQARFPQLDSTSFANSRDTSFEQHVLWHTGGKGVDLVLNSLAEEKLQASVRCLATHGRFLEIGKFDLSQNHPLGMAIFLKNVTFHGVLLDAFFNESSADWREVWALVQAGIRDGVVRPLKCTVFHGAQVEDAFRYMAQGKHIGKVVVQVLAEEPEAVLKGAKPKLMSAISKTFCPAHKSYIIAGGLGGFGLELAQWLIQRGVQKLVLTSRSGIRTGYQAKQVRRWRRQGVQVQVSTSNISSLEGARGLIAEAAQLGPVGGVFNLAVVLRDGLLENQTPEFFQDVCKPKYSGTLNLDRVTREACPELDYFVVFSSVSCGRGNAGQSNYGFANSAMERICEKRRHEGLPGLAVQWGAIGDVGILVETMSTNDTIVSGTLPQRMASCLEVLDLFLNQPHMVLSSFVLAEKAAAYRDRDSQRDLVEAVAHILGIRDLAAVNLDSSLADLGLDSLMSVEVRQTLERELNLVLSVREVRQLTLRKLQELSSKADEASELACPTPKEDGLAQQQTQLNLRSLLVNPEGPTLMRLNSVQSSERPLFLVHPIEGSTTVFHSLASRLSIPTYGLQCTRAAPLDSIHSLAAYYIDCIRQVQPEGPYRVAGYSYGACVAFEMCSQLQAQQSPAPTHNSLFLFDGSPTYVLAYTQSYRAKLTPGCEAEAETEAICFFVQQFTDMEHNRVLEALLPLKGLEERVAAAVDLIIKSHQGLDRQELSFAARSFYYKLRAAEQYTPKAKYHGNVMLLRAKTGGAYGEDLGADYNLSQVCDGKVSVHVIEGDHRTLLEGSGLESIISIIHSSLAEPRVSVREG

Turning to `COc1cccc(-c2ccc(/C=C\CN3CCCCCC3)cc2Cl)c1`, the compound was called inactive in assay [1], in assay [2], in assay [3], in assay [4], in assay [7] and in assay [12]. Besides, the call in [15] and in assay [16] was inactive. Further, the AC50 (commonly the concentration at which the activity in the assay is half-maximal) in assay [5] was 77.5 µM (active); in [6], 45.2 µM (active); in assay [8] it was 72.2 µM (active); in assay [9] it was 69.7 µM (active); in assay [10], 68.8 µM (active); in assay [11] it was 45.2 µM (active). For the same compound, the half-maximal activity concentration (AC50) in assay [13] is 70.8 µM (active); in [14], 69 µM (active); in [17], 76.2 µM (active); in [18], 75.9 µM (active).

`CCOC(=O)CC(CC(=O)OCC)(OC(C)=O)C(=O)OCC`: the result in assay [5], in assay [6], in assay [19], in assay [7], in [8] and in [9] was inactive. The compound was called inactive in assay [10], in assay [12], in assay [13], in assay [14], in assay [15] and in [17]. The result in [18] was inactive. Also, in assay [11], the AC50 was 70.5 µM (active).

As for `CCOC(=O)COc1ccc2c(c1)CC(NCC(O)c1cccc(Cl)c1)CC2` (stereo unspecified), the compound was called inactive in assay [5], in [6], in assay [19], in [7], in assay [8] and in [9]. The compound was classed as inactive in assay [10], in assay [11], in [12], in assay [13], in assay [14] and in assay [15]. For the same compound, the outcome in assay [16], in [17] and in assay [18] was inactive.

`O=C1CCCCCN1`: the result in assay [5], in assay [6], in [19], in assay [7], in assay [8] and in assay [9] was inactive. The result in assay [10], in [11], in assay [12], in [13], in assay [14] and in [15] was inactive. In addition, the outcome in assay [17] and in [18] was inactive.
